Bioassay records as filed in PubChem BioAssay.
M18AAP inhibitor = PfM18AAP inhibitors, malaria aminopeptidase, primary screen, biochemical, QFRET, recombinant enzyme | M18 aspartyl aminopeptidase (Plasmodium falciparum 3D7) | AID 1822, 2009 | 1.2% of 290,000 active | H-Glu-NHMec fluorogenic cleavage | inhibition, % at 7.35 µM;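 active = inhibition above the campaign mean inhibition over all tested compounds plus 3 SD, cut at about 28% in these data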;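 also: 0% = plate median of test compound wells and 100% = 2 mM ZnCl2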
ALR inh = inhibitors of human ALR sulfhydryl oxidase, primary screen, biochemical, H2O2 detection, HRP-luminol luminescence, single point | purified ALR, DTT oxidation | inhibition, % (test concentration not listed) | 3.8% of 290,000 active | AID 485317, 2010;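 active = mean replicate inhibition above about 79%, with every replicate also reaching it, limit read from the data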
Target sequence (P55789 whole entry, looked up): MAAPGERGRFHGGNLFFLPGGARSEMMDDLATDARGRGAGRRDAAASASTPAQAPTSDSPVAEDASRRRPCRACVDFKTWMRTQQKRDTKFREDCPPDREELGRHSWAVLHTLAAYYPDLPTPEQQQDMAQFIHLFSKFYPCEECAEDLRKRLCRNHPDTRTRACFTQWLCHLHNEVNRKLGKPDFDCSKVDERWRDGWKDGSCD
HIF activator = HIF pathway transcriptional activators, primary screen, cell-based, U2OS HRE-luciferase, luminescence | U2OS HRE-luciferase reporter; normalized: DMSO 0%, desferrioxamine 100% | activation, % at 7.5 µM (by protocol) | 0.32% of 300,000 active | AID 1910, 2009;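 active = mean activation of at least 10% of the iron chelator positive control signal, with at least half of replicates also reaching 10%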
SUMO Mot1 rescue = yeast Mot1-301 growth rescue at high temperature, primary screen, SUMOylation pathway inhibitor project, S. cerevisiae, ATP luminescence, 38.5C; S. cerevisiae Mot1-301 growth rescue; percent above DMSO median, 100 means doubled; growth rescue, % at 18.8 µM; 1% of 320,000 active; AID 2716, 2010;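 active = every valid replicate shows activation above 250% relative to neutral control wells; inactive = the rest, any valid replicate at or below 250%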;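 also: OY570 slx delta 5 strain wells were the positive control but not used for scaling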
Active calls of the source: *; / = no result given. Only some compounds are listed: those with a hit (about 5.3% of all), similar ones and a draw of the others.

SMILES	M18AAP inhibitor	ALR inh	HIF activator	SUMO Mot1 rescue
COc1ccc(NC(=O)c2ccc(Br)o2)c([N+](=O)[O-])c1	4.7	0.6	1.5	50.0
Cc1sc2ncnc(SCc3ccco3)c2c1C	-16.0	91.5*	-0.3	0.3
O=C(COC(=O)CSc1ccc2ccccc2c1)NC1CC1	4.0	27.1	-0.4	16.1
COCCNC(=S)Nc1ccc2nc(N3CCCC3)cc(C)c2c1	0.9	72.5	0.1	-8.1
Cc1ccc(C(=O)CSc2nc(N)cc(=O)[nH]2)cc1	1.4	99.0*	-0.1	-13.9
CCOc1ccccc1N1CCN(C(=S)NC(=O)C23CC4CC(CC(C4)C2)C3)CC1	-1.1	4.9	404.4*	/
Cc1ccc(/C=C/C(=O)c2ccccc2)cc1	-3.1	97.1*	3.2	-16.8
COc1cc(-c2nc3cnccn3c2NC(C)(C)CC(C)(C)C)ccc1O	16.0	99.2*	-0.2	-20.0
CC1CC(=O)Nc2ccccc2N1C(=O)CN1CCN(c2ccccc2)CC1 (configuration not stated)	-1.2	48.4	-0.1	-17.1
C=CCn1nnnc1SCC(=O)Nc1ccccc1C(=O)OC	-4.5	-15.7	-0.2	-19.3
CCOC(=O)/C(=N\Nc1cc(Cl)ccc1Cl)N1CCOCC1	-4.6	97.6*	-22.9	123.2
S=c1[nH]nc(-c2ccncc2)n1Cc1ccco1	8.6	96.0*	-0.1	61.7
O=C(COC(=O)c1ccc[nH]c1=O)Nc1ccc(N2CCCCC2)cc1	/	53.9	/	-4.7
O=[N+]([O-])c1ccc(/C=N/N2CCCCC2)cc1	1.9	21.2	3.9	2.9
CC1CCN(C(=S)NC(=O)c2cccs2)CC1	1.2	1.6	0.6	-4.3
CCOc1ccc(N(C)S(=O)(=O)c2cc(-c3cc(C)no3)ccc2CC)cc1	-0.4	-23.6	-0.1	118.8
O=C1OC(c2ccccc2)=C/C1=C/N1CCCCC1	2.2	85.0*	3.1	351.2
O=C(CCl)Nc1cc(-c2ccccc2)nn1-c1ccccc1	4.0	97.7*	-2.4	17.7
Nc1ccc2oc(=O)c(-c3ccccc3)cc2c1	1.9	97.8*	0.8	-1.4
CCOC(=O)c1sc(NC(=O)c2cc(-c3ccc(C)cc3)nc3ccccc23)c(C#N)c1C	1.8	-9.2	-0.4	/
Cc1csc(N2CCCC2=O)n1	2.9	-4.9	-0.1	-12.3
CC(c1ccccc1)N1C(=O)c2ccc(C(=O)Nc3ccccc3C(=O)O)cc2C1=O (configuration not stated)	-1.7	97.6*	0.2	90.7
CCS(=O)(=O)N1Cc2ccccc2CC1C(=O)NCCc1c[nH]c2ccccc12 (configuration not stated)	-3.2	/	0.1	-5.3
CCOc1ccc(N(CC(=O)NC2CCCCC2C)S(=O)(=O)c2c(C)noc2C)cc1 (configuration not stated)	-7.3	-2.0	-0.2	174.3
CCOC(=O)c1c(C#N)c(SCC(=O)Nc2ccc(OC)cc2)nc2c1CN(CC)CC2	-13.5	99.3*	/	-2.6
SMILES	M18AAP inhibitor	ALR inh	HIF activator	SUMO Mot1 rescue
CC(C)(NC(=O)N1CCOCC1)c1cccc(C(C)(C)NC(=O)N2CCOCC2)c1	-10.2	3.5	1.0	890.0
O=C(CSc1nc2ccccc2c(=O)n1Cc1ccccc1)Nc1ccc(Br)cc1C(=O)O	-2.0	97.3*	0.2	6.7
Cc1cc(C)cc(NC(=S)Nc2ccccn2)c1	6.8	97.2*	1.8	-4.3
N#CCC(=O)Nc1ccc(C(=O)OCC(=O)c2ccc3c(c2)OCO3)cc1	/	99.2*	2.1	-14.1
CCC(C)CCN1C(N(C)C)=NC[C@@H]1C (some centres not stated)	/	7.1	/	317.7*
Cc1ccccc1NS(=O)(=O)c1cc(C(=O)Nc2cccc([N+](=O)[O-])c2)ccc1C	0.9	/	-0.3	-20.6
O=C(O)c1cccc(NC(=S)NC(=O)c2cccc(OCc3ccccc3)c2)c1	1.6	98.5*	1.7	-12.8
COc1ccc(-n2c(SCC(=O)Nc3cccc(S(N)(=O)=O)c3)nc3ccccc3c2=O)cc1OC	3.5	/	-0.7	-7.4
O=C(N/C=N/O)C(c1ccccc1)c1ncc(C(F)(F)F)cc1Cl (configuration not stated)	6.0	/	4.1	-12.3
Cc1cc(C)nc(NS(=O)(=O)c2ccc(NC(=O)Nc3ccccc3)cc2)n1	-12.3	1.7	0.5	-10.3
CC(C(=O)OCC(=O)c1ccc([N+](=O)[O-])cc1)N1C(=O)C2C3C=CC(C3)C2C1=O (configuration not stated)	23.3	51.9	-0.7	-9.8
S=c1[nH]nc(-c2ccccc2)n1/N=C/c1cccc(Cl)c1	15.5	/	-4.2	0.4
Cc1ccc2nc3c(c(Nc4ccc5c(c4)OCCO5)c2c1)CCC3	11.8	97.6*	-0.7	/
Nc1cc(=O)[nH]c(SCC(=O)c2ccc(F)cc2)n1	0.3	98.1*	1.1	15.1
CCC(=O)NC(c1ccc(OC)cc1)c1c(O)ccc2ccccc12 (configuration not stated)	-6.4	3.7	0.6	-11.9
CN(CCc1cnn(C)c1)Cc1cn[nH]c1-c1ccc(-c2ccccc2)cc1	-7.4	2.3	0.7	-18.6
Nc1ccccc1C#Cc1ccc2[nH]ccc2c1	/	97.5*	3.9	-7.7
O=S(=O)(c1cccc2nsnc12)N1CCOCC1	0.8	-2.4	-0.2	-10.9
O=C(NCc1cccc(Br)c1)C1CC2Cn3c(nc4ccccc43)C2N1c1ccccc1 (configuration not stated)	/	77.1*	-0.8	-11.7
Cc1oc(-c2ccccc2Cl)nc1CS(=O)CC(=O)NCc1ccco1 (configuration not stated)	7.0	98.1*	-0.1	3.9
COc1cc(/C=N/NC(=O)Cn2cnc3ccccc3c2=O)ccc1O	3.2	83.9*	-0.2	-6.1
COc1ccc(CCNc2ccc(C(CC(N)=O)NC(=O)c3cc(C)cc(C)c3)cc2[N+](=O)[O-])cc1 (configuration not stated)	4.3	8.1	-0.5	-0.1
Cc1cc(C)c2c(N)c(S(=O)(=O)Cc3ccccc3)sc2n1	-17.4	91.2*	-0.1	/
CC(C)(C)S(=O)(=O)/C(C#N)=N/Nc1ccc(Cl)cc1	6.4	98.8*	-0.3	8.6
CS(=O)(=O)c1cccc(C(=O)Nc2nnc(C3=COCCO3)o2)c1	/	99.1*	-1.3	-7.6
SMILES	M18AAP inhibitor	ALR inh	HIF activator	SUMO Mot1 rescue
CN(C)c1ccc(/C=N/NC(=O)c2ccn(C)n2)cc1	4.2	94.3*	2.6	-12.9
COc1ccc(C2=CC(=O)C[C@H](c3ccc(OC)cc3)C2)cc1	/	-5.8	/	0.4
CCN1CCCc2cc(CN(CCN3CCOCC3)C(=O)Nc3ccc(C)c(C)c3)ccc21	14.8	98.9*	-0.8	-16.1
O=Cc1cc(N=Nc2ccccc2Cl)ccc1O	1.4	9.1	17.4*	21.4
CCOc1ccccc1Nc1nnc(SCC(=O)NC(=O)c2cccn2C)s1	-7.7	-14.0	-0.5	7.6
CCN(C(=O)CSc1ncn[nH]1)C1CCCCC1	4.8	-6.4	77.0*	-4.7
NC(=O)c1ccc(Nc2nnc(-c3ccc(O)cc3)c3ccccc23)cc1	5.0	95.6*	-0.4	-7.1
Cc1ccc(/C(O)=C2\C(=O)C(=O)N(C)C2c2cccc([N+](=O)[O-])c2)cc1 (configuration not stated)	-12.8	1.6	-0.5	-15.8
CCOc1ccc(S(=O)(=O)N2CCC(C(=O)NCCc3ccc(S(N)(=O)=O)cc3)CC2)cc1	-5.1	-3.0	-1.4	271.3*
CC(NC(=O)c1ccccc1)C(=O)N/N=C/c1ccc(O)cc1 (configuration not stated)	7.3	99.2*	-0.1	344.1
